High-throughput results as filed in PubChem BioAssay.
Anthrax LF prot: inhibitors of Bacillus anthracis lethal factor protease; P15917; multiplex microsphere protease cleavage assay, LF; inhibition, % at 10 µM; actives 0.12% (n = 360,000); AID 588501
Target sequence (P15917 whole entry, looked up): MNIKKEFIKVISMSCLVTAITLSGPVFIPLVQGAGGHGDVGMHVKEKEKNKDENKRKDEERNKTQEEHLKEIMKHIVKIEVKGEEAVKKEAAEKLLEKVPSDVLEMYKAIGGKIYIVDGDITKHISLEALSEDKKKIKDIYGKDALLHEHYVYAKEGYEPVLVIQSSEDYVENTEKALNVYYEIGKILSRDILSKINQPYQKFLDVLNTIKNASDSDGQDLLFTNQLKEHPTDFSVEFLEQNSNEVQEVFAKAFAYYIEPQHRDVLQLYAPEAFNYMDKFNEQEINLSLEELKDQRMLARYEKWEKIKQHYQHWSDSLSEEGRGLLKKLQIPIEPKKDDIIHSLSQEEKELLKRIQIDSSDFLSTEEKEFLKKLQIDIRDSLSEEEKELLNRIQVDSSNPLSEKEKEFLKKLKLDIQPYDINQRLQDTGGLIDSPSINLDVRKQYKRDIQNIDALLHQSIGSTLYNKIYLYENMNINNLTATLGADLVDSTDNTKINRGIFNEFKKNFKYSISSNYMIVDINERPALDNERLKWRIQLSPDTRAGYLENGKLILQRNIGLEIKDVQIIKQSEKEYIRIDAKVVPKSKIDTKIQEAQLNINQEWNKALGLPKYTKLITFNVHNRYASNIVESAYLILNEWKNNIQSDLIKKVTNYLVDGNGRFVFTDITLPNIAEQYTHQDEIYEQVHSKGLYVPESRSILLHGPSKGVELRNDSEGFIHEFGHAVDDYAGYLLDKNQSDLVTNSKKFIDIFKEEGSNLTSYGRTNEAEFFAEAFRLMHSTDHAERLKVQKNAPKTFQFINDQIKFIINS
BoNT-F LC inh: inhibitors of Botulinum neurotoxin F light chain protease. Multiplex microsphere protease cleavage assay, flow cytometry. inhibition, % at 10 µM. actives 0.22% (n = 360,000); in the data active = inhibition above about 35%, passing the limit was not always enough; inconclusive = no clear call, values can overlap the other calls
BoNT A protease: blocks Botulinum neurotoxin A light chain protease; AID 588499; multiplex microsphere protease substrate cleavage, flow cytometry; inhibition, % at 10 µM; actives 0.17% (n = 360,000)
BJeLR lethal: kills HRASV12-expressing BJeLR cells | BJeLR (HRASV12) viability, CellTiter-Glo ATP luminescence, 48 h | inhibition, % (no concentration beside the values) | actives 0.17% (n = 300,000); in the data active = inhibition above about 50%; inconclusive = no clear call, values can overlap the other calls
Autofluor counter: compound fluorescence in toxin protease inhibitor counterscreen; compound autofluorescence counterscreen, microsphere flow cytometry; active compounds read high; fluorescence intensity (concentration not given with the values); actives 3.1% (n = 360,000); AID 624483; in the data active = fluorescence intensity above about 16000; inconclusive = no clear call, values can overlap the other calls
Large screens that a line does not name were inactive. Hits are enriched below; roughly 3.5% of the tested compounds scored in any of these assays. Rule as the data show it, unless noted: active = inhibition above about 30%; inconclusive = no clear call, values can overlap the other calls; inactive = below that.

C=CCn1c(SCC(=O)OCC)nc2cc(C(=O)NCc3ccco3)ccc2c1=O	Autofluor counter 23049
Nc1c(S(=O)(=O)c2cc(Cl)ccc2Cl)c2nc3ccccc3nc2n1CCN1CCOCC1	BoNT A protease inconclusive, Autofluor counter 24321
Cc1ccc(N2C(=O)/C(=C/c3cccnc3)SC2=S)cc1	none
COC(=O)c1cc(C(=O)c2cccc(Cl)c2Cl)cn1C	Autofluor counter inconclusive
O=C(NC1CCCCC1)N1CCC(c2nc3ccccc3[nH]2)CC1	Autofluor counter 22032
O=C1NC[C@H](CCCCN2CCN(CC3CCCCC3)C(=O)C2=O)N(CCc2ccccc2)C1=O	none (no result: BJeLR lethal)
COc1ccc(C)cc1NS(=O)(=O)c1ccc(-c2cnc(C3CC3)o2)cc1	BJeLR lethal 58
O=C1CSC(c2ccccc2[N+](=O)[O-])N1c1ccc(O)cc1 (configuration not stated)	none
C=CC(=O)Nc1cccc(Nc2nc(N[C@H]3CC[C@H](N(C)C)CC3)nc3c2ncn3C(C)C)c1	none (no result: BJeLR lethal)
COc1cc(C(=O)Nc2ccc(N(C)C)cc2)c([N+](=O)[O-])cc1OC	none
COc1ccccc1CN1C(=O)CN(C2CCCC2)C(=O)C1c1ccc(F)cc1 (configuration not stated)	BoNT A protease inconclusive, Autofluor counter 16593
CC1(c2nc3ccccc3[nH]2)c2ccccc2C(=O)N1Cc1ccccn1 (configuration not stated)	none (no result: BJeLR lethal)
CCOC(=O)c1c(NC(=O)Nc2cccc(Cl)c2)sc(C)c1C	Autofluor counter 23460
COCCn1c(C)cc2c(c1=O)C(c1ccccc1F)C(C#N)=C(N)O2 (configuration not stated)	Autofluor counter 20039
CC[n+]1c(/C=C(\C)SC)sc2ccccc21	none
COc1ccc(S(=O)(=O)/N=C2\C=C(Nc3ccc(O)cc3)C(=O)c3ccccc32)cc1	BJeLR lethal 51
O=C(c1cccs1)N1CCN(C(=O)C2CCCO2)CC1 (configuration not stated)	Autofluor counter 19685
O=C(c1ccco1)N(Cc1cc2ccccc2[nH]c1=O)C1CCCCC1	none
COc1ccc(CC(=O)O/N=C(\N)c2ccccc2)cc1OC	none
Cc1ccc(C)c(S(=O)(=O)NCc2cccnc2)c1	Autofluor counter 21139
CC(C)C(c1nnnn1C1CCCC1)N1CCCc2ccccc21 (configuration not stated)	Autofluor counter 24060
O=C(c1ccc(C(=O)N2CCCCCC2)cc1)N1CCCCCC1	none
COc1cccc(OC)c1-c1nn2c(-c3ccco3)nnc2s1	Autofluor counter 20967
N#CCO/N=C(\c1ccccc1)c1ccncc1	BoNT A protease inconclusive, Autofluor counter 16207
COc1cccc(NC(=S)NC2CC(C)CC(C)(C)C2)c1 (configuration not stated)	none (no result: BJeLR lethal)
COC(=O)c1ccccc1OCC(=O)NC1CCCCC1	Autofluor counter 21631
Cc1nn(Cc2ccc(C(=O)Nc3ccccc3C(F)(F)F)o2)c(C)c1Br	Autofluor counter 23948
COc1cccc(CN2CCC2(C)C(=O)Nc2ccc(C)c(O)c2)c1F (configuration not stated)	none (no result: BJeLR lethal)
CC(C)C(=O)N1CCN(c2ccc(NC(=O)c3ccc4c(c3)OCCO4)cc2Cl)CC1	BoNT A protease inconclusive, Autofluor counter 16164
Cc1cc(N2CCN(c3ccccc3)CC2)nc(N)n1	BoNT A protease inconclusive, Autofluor counter 20567
CC(C)n1c(=O)c2c(O)cc(=O)oc2c2ccccc21	BoNT A protease inconclusive, Autofluor counter 21712
O=C(NC1CC1)C1CCN(c2ccc(S(=O)(=O)N3CCOCC3)cc2Cl)CC1	Autofluor counter 22681
CCOc1cccc2cc(C(=O)Nc3cc(C)on3)c(=O)oc12	BoNT A protease inconclusive, Autofluor counter 24162
O=C1CC(c2cccs2)c2cc3c(cc2N1)OCO3 (configuration not stated)	Autofluor counter 23380
CCCn1nnnc1NC(=O)COc1ccc(Cl)c(C)c1	none
Cc1nn(CCC(=O)NNC(=S)Nc2cccc(Cl)c2)c(C)c1[N+](=O)[O-]	Autofluor counter 20563
COc1ccc2[nH]c(=O)c(CN(Cc3cccs3)S(=O)(=O)c3cccc4nsnc34)cc2c1	BJeLR lethal 52.5
CCOc1cc(C(=S)N2CCCC2)ccc1OC	none
COc1ccc(NC(=O)c2cc(S(=O)(=O)N(Cc3ccccc3)c3ccccc3)ccc2Cl)cn1	none
COC(=O)Cc1c(C)nc2nc(NCc3cccc([N+](=O)[O-])c3)[nH]n2c1=O	Autofluor counter 19811
Cc1cc(C)n2c(NC3CCCCC3)c(CC(C)C)nc2n1	none (no result: BJeLR lethal)
Cc1nc2oc3c(NCC4CCCO4)ncnc3c2c2c1COC(C)(C)C2 (configuration not stated)	Autofluor counter 22824
COc1cccc(CCC(=O)N(C)C2CCCN(Cc3ccccc3F)C2)c1 (configuration not stated)	BoNT-F LC inh 36
CCOC(=O)Cn1c(=O)c2c(nc(Br)n2CC(=O)OCC)n(C)c1=O	none
Cc1ccc(C(=O)OCn2ncc(Cl)c(Cl)c2=O)cc1	Autofluor counter 17159
CCOC(=O)c1c(NC(=O)CCN2C(=O)c3ccccc3C2=O)sc(C(=O)OC(C)C)c1C	BoNT A protease inconclusive, Autofluor counter 17126
CCOC(=O)N1CCN(C(=O)c2cnn3c(C)c(Cc4ccc(C)cc4)c(C)nc23)CC1	BoNT A protease inconclusive, Autofluor counter 23293
CCCCCOc1ccc(NC(=O)C(=O)NCCCn2ccnc2)cc1	none
CCCn1nc(NC(=O)c2cccs2)c2cc3cccc(C)c3nc21	none
N[C@@H](Cc1c[nH]c2ccccc12)c1nnc(SCc2ccccc2F)o1	Autofluor counter 22370
Cc1ccc(C(c2nnnn2C(C)(C)C)N2CCC(C)CC2)cc1 (configuration not stated)	Autofluor counter 20278
Cc1ccc(NC(=O)CSc2nc(=O)n(CCCN3CCOCC3)c3c2CCCC3)cc1	none
CC(=O)/C=C1/SC(CC(=O)O)C(=O)N1c1ccccc1 (configuration not stated)	Autofluor counter 17699
CCN(CC)C(=O)[C@H]1C[C@H](CC(=O)NC(C)(C)C)C(=O)N2CCc3c([nH]c4cc(CCC(=O)N(C)C)ccc34)[C@]12C	none (no result: BJeLR lethal)
COCCCNCCCCOc1c(Cl)cc(C)cc1Br	BoNT A protease inconclusive, Autofluor counter 22891
CC(C)n1c(CCCO)nc2ccccc21	Autofluor counter 24524
COc1ccc2nc(Nc3nc(CSc4nnnn4-c4ccccc4)cc(=O)[nH]3)nc(C)c2c1	none
Cc1cc(C)cc(NC(=O)[C@H](Cc2c[nH]c3ccccc23)NC(=O)[C@@H]2Cc3ccccc3CN2)c1	none
CCn1nnc(NC(=O)COc2cc(C)ccc2C(C)C)n1	Autofluor counter 20175
Cc1ccc(Cl)cc1N1CCN(C(=O)Cc2csc(Nc3nc(=S)[nH]c4ccccc34)n2)CC1	none
Cc1nc2c(OCCN3C(=O)c4ccccc4C3=O)cccn2c1N(C)C(=O)CCC1CCCC1	none (no result: BJeLR lethal)
O=C(CS(=O)c1ccc(C(F)(F)F)cc1[N+](=O)[O-])Oc1ccc(Cl)cc1 (configuration not stated)	Autofluor counter 22500
Cc1cccc2cc(C#N)c(NCCCn3ccnc3)nc12	Autofluor counter 19585
CC(C)(C)c1ccc(C(=O)N/N=C/c2cccc(Cl)c2)cc1	none
COc1ccc(C(CNC(=O)C(CC(C)C)NS(=O)(=O)c2ccc(C)cc2)N2CCOCC2)cc1 (configuration not stated)	none
